Here are results for 16 compounds from PubChem BioAssay.

Each structure is given as a SMILES string. Calls of active or inactive are those of the source.

The target in one experiment is Albumin (Bos taurus) (UniProt P02769). The experiment can be described thus: compounds binding labelled BSA control protein – biochemical, small-molecule microarray, Alexa647 label, 635/667 nm fluorescence, artefact control for SMM control protein annotation, profiling panel (AID 1118).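 Note: score merges 667 nm emission intensity and signal-to-noise per printed compound spot.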 The note with it: BSA-A647 binding, fluorescence 635 nm, higher = more signal.
Albumin (Bos taurus), sequence (P02769 whole entry, looked up): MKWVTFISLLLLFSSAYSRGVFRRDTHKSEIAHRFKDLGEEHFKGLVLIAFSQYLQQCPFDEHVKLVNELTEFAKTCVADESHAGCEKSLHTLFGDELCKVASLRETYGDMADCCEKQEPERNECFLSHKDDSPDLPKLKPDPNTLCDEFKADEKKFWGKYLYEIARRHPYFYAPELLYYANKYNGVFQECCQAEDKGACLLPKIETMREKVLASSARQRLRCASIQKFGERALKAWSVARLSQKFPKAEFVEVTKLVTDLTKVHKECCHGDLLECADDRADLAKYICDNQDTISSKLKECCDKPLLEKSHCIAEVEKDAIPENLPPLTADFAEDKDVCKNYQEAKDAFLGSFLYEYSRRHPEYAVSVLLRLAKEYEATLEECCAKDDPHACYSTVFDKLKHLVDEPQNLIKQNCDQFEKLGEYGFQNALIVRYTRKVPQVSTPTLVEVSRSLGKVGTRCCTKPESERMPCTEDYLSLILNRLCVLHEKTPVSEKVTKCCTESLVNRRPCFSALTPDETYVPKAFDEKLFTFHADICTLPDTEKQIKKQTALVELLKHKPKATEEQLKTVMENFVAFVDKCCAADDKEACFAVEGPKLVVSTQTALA
The nature of experiment [1]: probe aXIP binding to arrayed compounds – biochemical, NeuroSMM set, 635/667 nm fluorescence, primary screen (AID 1119).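 Note: probe is the protein aXip251-270 applied at 1 µg/mL to compound-printed slides; binding of probe to printed compounds measured as 667 nm fluorescence plus signal to noise.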 The note with it: small-molecule microarray, higher = more signal, called active from +8 up or from −8 down.
The nature of experiment [2]: probe aNOTCH3 binding on compound microarray – biochemical, small-molecule microarray, 635/667 nm fluorescence, primary screen (AID 1120).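 Note: probe is a biotin-tagged antibody raised against NOTCH3 rather than NOTCH3 protein; score merges spot fluorescence near 667 nm with spot signal to noise.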 The note with it: higher = more signal.
Experiment [3] can be described thus: probe aNOTCH2 binding on compound microarray – biochemical, small-molecule microarray, 635/667 nm fluorescence, primary screen (AID 1121).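 Note: score merges feature fluorescence read at 667 nm with its signal to noise.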 The settings on record: higher = more signal.
Experiment [4] deals with Carbonic anhydrase 2 (Homo sapiens) (UniProt P00918). The experiment can be described thus: compounds binding carbonic anhydrase 2 – biochemical, small-molecule microarray, Alexa647-labelled CAII, profiling panel (AID 1122). The note with it: CAII-A647 binding fluorescence, higher = more signal.
A short description of experiment [5]: COS7 lysate on small-molecule microarray, probe aHis, 635 nm (AID 1123).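 Note: z-score combines 667nm fluorescence intensity with signal-to-noise per printed compound spot.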 The note with it: COS7 cell lysate, fluorescence, higher = more signal.
Experiment [6] in a line: probe aLAP1 signal on lysate-treated microarray – cell lysate, small-molecule microarray, COS7 lysate, primary screen (AID 1124).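 Note: lysate comes from COS7 cells expressing LAP1 and is applied at 0.3 µg/mL; score merges spot fluorescence near 667 nm with signal-to-noise over triplicate slides.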 The settings on record: probe aLAP1, fluorescence, higher = more signal.
The subject of the next experiment is Sam68 (KHDRBS1). The experiment can be described thus: compounds binding KHDRBS1 protein – biochemical, small-molecule microarray, 635 nm fluorescence, primary screen (AID 1125).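 Note: score merges 667 nm channel intensity with signal to noise over triplicate slides.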 The note with it: higher = more signal.
The subject of experiment [7] is Chordin-like protein 2 (CHRDL2). As to the kind of experiment: compounds binding chordin-like 2 – biochemical, small-molecule microarray, 635 nm fluorescence, primary screen (AID 1126).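 Note: printed compound slides probed with Chrdl2 protein at 4 µg/mL for 1 h at 4 C; score merges 667 nm emission intensity with signal to noise over three replicate slides.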 The settings on record: fluorescence 635 nm, higher = more signal.
In experiment [8] the target is Concanavalin-A (Canavalia ensiformis) (UniProt P02866). The experiment can be described thus: compounds binding concanavalin A lectin – biochemical, small-molecule microarray, Alexa647 label, 635 nm, artefact control for SMM control protein annotation, primary screen (AID 1127).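 Note: z combines 667 nm emission intensity with signal-to-noise across three replicate slides.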 The settings on record: ConA-A647 binding fluorescence, higher = more signal.
Concanavalin-A (Canavalia ensiformis), sequence (P02866 whole entry, looked up): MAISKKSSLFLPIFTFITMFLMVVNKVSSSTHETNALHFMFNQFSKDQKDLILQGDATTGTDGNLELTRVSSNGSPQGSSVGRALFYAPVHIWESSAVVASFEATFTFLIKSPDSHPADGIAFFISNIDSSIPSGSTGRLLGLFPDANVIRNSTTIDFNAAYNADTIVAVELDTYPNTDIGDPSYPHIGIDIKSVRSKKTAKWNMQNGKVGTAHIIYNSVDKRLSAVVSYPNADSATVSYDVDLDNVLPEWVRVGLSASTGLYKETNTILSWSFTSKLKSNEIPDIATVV

For `CN(C)C(=O)[C@]1(CCC(=O)OC(C)(C)C)N=C(c2ccc(OCCCO)cc2)O[C@@H]1c1ccccc1`, the composite z-score with Albumin (Bos taurus) is 0.383; in experiment [2], 0.116; in experiment [3], -0.0308; in [4], 0.469; in experiment [5], 3.06; in experiment [6], 0.264. The results for the composite z-score (with Sam68 (KHDRBS1); in [7]; in experiment [8]) were 0.374, -0.792 and 0.34, respectively. For the same compound, the composite Z-score in experiment [1] was 0.666 (inactive).
In the case of `NC(=O)NCC#Cc1ccc2c(c1)[C@]1(C(=O)N2)[C@H](c2ccc(O)cc2)N2[C@H](c3ccccc3)[C@H](c3ccccc3)OC(=O)[C@H]2[C@@H]1C(=O)Nc1nc2ccccc2s1`, the composite z-score is 0.121 in the experiment with Albumin (Bos taurus); -0.0259 in [2]; -0.0203 in experiment [3]; 0.431 in experiment [4]; 0.66 in experiment [5]; 0.11 in experiment [6]. For the same compound, the values for the composite z-score (with Sam68 (KHDRBS1); in [7]; in experiment [8]) were 0.637, 1.17 and 0.962, respectively. Besides, in [1], the composite Z-score is 0.0296 (inactive).
For the compound `O=C1O[C@@H](c2ccccc2)[C@@H](c2ccccc2)N2[C@@H](c3ccc(O)cc3)[C@]3(C(=O)Nc4ccc(C#CCCO)cc43)[C@@H](C(=O)NC[C@H](O)c3ccccc3)[C@H]12`, the composite z-score with Albumin (Bos taurus) was 0.273; in [2], -0.158; in experiment [3], -0.167; in experiment [4] it was 0.724; in [5] it was -0.112; in experiment [6], 0.102. Further, the composite z-score is 0.249 in the experiment on Sam68 (KHDRBS1), -1.39 in experiment [7] and -0.101 in [8]. Besides, the composite Z-score in experiment [1] was 1.62 (inactive).
For the compound `COC(=O)[C@@]1(Cc2ccccc2)[C@H]2c3cc(C(=O)N4CCCC4)[nH]c3C[C@H]2CN1C(=O)c1ccccc1`, the composite z-score with Albumin (Bos taurus) amounted to 0.5; in [2], 0.0203; in [3], 0.111; in experiment [4] it was 0.722; in experiment [5] it was 3.51; in experiment [6], 0.341. Besides, the composite z-score with Sam68 (KHDRBS1) is -1.81; in [7] it was -0.782; in experiment [8] it was -1.15. For the same compound, the composite Z-score in experiment [1] is -0.37 (inactive).
As for `O=C1NC(=O)C2C1C=CC(C(O)c1ccc3c(c1)OCO3)N2Nc1ccccn1` (stereo not given), the composite z-score with Albumin (Bos taurus) is 0.939; in [2] it was -0.0324; in [3], -0.12; in [4], 0.555; in experiment [5] it was 2.99; in experiment [6], 0.183. The composite z-score in the experiment on Sam68 (KHDRBS1) came to 0.153; in experiment [7], 0.704; in experiment [8], 0.667. In addition, the composite Z-score in [1] was 0.246 (inactive).
In the case of `CC[C@@H]1[C@H]2C3C(=O)N(CC)C(=O)C3CC(=O)[C@H]2[C@H](c2ccc(C)cc2)N1S(=O)(=O)c1ccc(C)cc1` (stereo not given in full), the composite z-score was 0.779 with Albumin (Bos taurus); 0.0271 in experiment [2]; -0.0468 in [3]; 0.512 in experiment [4]; 1.21 in experiment [5]; -0.357 in [6]. In addition, the composite z-score with Sam68 (KHDRBS1) is 1.33; in [7], -0.49; in experiment [8], 0.914. Moreover, the composite Z-score in experiment [1] is -0.337 (inactive).
For the compound `C=CC[C@@]1(C(=O)N2CCCCC2)N=C(c2ccc(OCCCO)cc2)O[C@@H]1c1ccccc1`, the composite z-score was 0.676 with Albumin (Bos taurus); 0.284 in [2]; 0.195 in experiment [3]; 0.57 in [4]; 2.39 in experiment [5]; 1.07 in [6]. The composite z-score in the experiment with Sam68 (KHDRBS1) is 1.29; in experiment [7] it was 0.453; in experiment [8], 0.357. Moreover, the composite Z-score in experiment [1] was -0.221 (inactive).
For `CC(C)(C)OC(=O)CC[C@]1(C(=O)O)N=C(c2ccc(OCCCO)cc2)O[C@H]1c1ccccc1`, the composite z-score is 0.419 with Albumin (Bos taurus); 0.318 in experiment [2]; -0.203 in experiment [3]; 0.808 in experiment [4]; 0.787 in [5]; 0.448 in experiment [6]. In addition, the composite z-score in the experiment with Sam68 (KHDRBS1) is -0.612; in [7], -0.556; in experiment [8], 0.206. The composite Z-score in [1] is -0.179 (inactive).
Regarding `C=C(CCCC)/C(=C/C[C@@H](OC(=O)c1ccncc1)c1cccc(OCCO)c1)c1cnc2ccccc2c1`, the composite z-score is 0.413 in the experiment with Albumin (Bos taurus); 0.272 in experiment [2]; -0.0495 in [3]; 0.893 in experiment [4]; 1.04 in experiment [5]; 0.327 in experiment [6]. For the same compound, the composite z-score with Sam68 (KHDRBS1) was determined as 1.16; in [7], 1.54; in experiment [8], 1.1. The composite Z-score in experiment [1] was 0.815 (inactive).
Take `Cc1c(NC(=O)/C(C#N)=C/C=C/c2ccccc2[N+](=O)[O-])c(=O)n(-c2ccccc2)n1C`: the composite z-score in the experiment with Albumin (Bos taurus) was 0.974; in [2], -0.0903; in experiment [3], -0.0234; in [4], 0.643; in [5] it was 1.11; in [6], 1.04. The results for the composite z-score (in the experiment with Sam68 (KHDRBS1); in [7]; in experiment [8]) were 0.708, 0.704 and 0.761, respectively. For the same compound, the composite Z-score in [1] is -0.148 (inactive).
For `O=C1NC(=O)C2C1C=CC(C(O)c1cc(C(F)(F)F)cc(C(F)(F)F)c1)N2Nc1ccc(Cl)cc1Cl` (stereo not given), the composite z-score is 0.839 with Albumin (Bos taurus); 0.0833 in experiment [2]; -0.0703 in experiment [3]; 0.583 in experiment [4]; 2.45 in experiment [5]; 0.554 in [6]. Moreover, the composite z-score was -0.163 with Sam68 (KHDRBS1), -0.464 in [7] and -0.415 in experiment [8]. Further, the composite Z-score in [1] was 0.809 (inactive).
`[N-]=[N+]=Nc1ccccc1C[C@@]1(C(=O)O)N=C(c2ccc(OCCCO)cc2)O[C@@H]1c1ccccc1`: the composite z-score in the experiment with Albumin (Bos taurus) was 0.952; in [2] it was 0.0208; in experiment [3], -0.0895; in experiment [4] it was 0.799; in [5], 2.76; in experiment [6], 0.45. Moreover, the figures for the composite z-score (in the experiment with Sam68 (KHDRBS1); in experiment [7]; in experiment [8]) were 1.03, -0.777 and 1.15, respectively. Also, the composite Z-score in [1] is 0.77 (inactive).
On to `C=CCC(OC(C)=O)[C@@H]1[C@@H](N(Cc2cc3ccccc3o2)C(=O)c2ccc(C)cc2)c2cc(OCCCO)ccc2N1C(=O)Cc1ccc2ccccc2c1` (stereo not given in full), for which the composite z-score with Albumin (Bos taurus) was 0.324; in [2], 0.0311; in [3], -0.0077; in [4] it was -0.138; in [5], 0.0465; in experiment [6], -0.057. The composite z-score was -0.366 with Sam68 (KHDRBS1), 0.208 in experiment [7] and -1.56 in experiment [8]. Further, the composite Z-score in experiment [1] was 0.0991 (inactive).
For the compound `C=C(CCCC)C(=O)CC[C@@H](OC(=O)c1ccccc1-c1ccccc1C(=O)O)c1cccc(OCCO)c1`, the composite z-score in the experiment with Albumin (Bos taurus) was -0.658; in experiment [2], -0.15; in [3] it was -0.154; in [4], 0.728; in [5] it was 0.361; in experiment [6], 0.742. The composite z-score in the experiment with Sam68 (KHDRBS1) was 0.986; in experiment [7], 1.22; in experiment [8] it was -0.5. For the same compound, the composite Z-score in [1] was -0.263 (inactive).
As for `CC1CC/C=C\[C@H]2OC34C=CCN(CCN5CCOCC5)C(=O)[C@H]3N(CCO)C(=O)[C@@H]4C2C(=O)O1` (stereo not given in full), the composite z-score is -0.0406 with Albumin (Bos taurus); -0.22 in [2]; -0.104 in experiment [3]; 0.802 in [4]; -0.265 in experiment [5]; 0.973 in experiment [6]. The composite z-score in the experiment on Sam68 (KHDRBS1) was -2.29; in [7] it was -1.02; in experiment [8], -0.889. Also, the composite Z-score in experiment [1] was 0.377 (inactive).
`C=CCN1Cc2ccccc2C[C@@]2(N=C(c3ccc(OCCCO)cc3)O[C@H]2c2ccccc2)C1=O`: the composite z-score is 0.247 in the experiment with Albumin (Bos taurus); 0.106 in experiment [2]; -0.0148 in experiment [3]; 0.577 in experiment [4]; 3.06 in [5]; 0.326 in experiment [6]. Further, the values for the composite z-score (with Sam68 (KHDRBS1); in [7]; in experiment [8]) were 1.3, 0.185 and 1.14, respectively. Also, the composite Z-score in experiment [1] is 0.667 (inactive).
